For 1 sequence, binding signal results are on record in article PMC7862700, “An all-to-all approach to the identification of sequence-specific readers for epigenetic DNA modifications on cytosine”.

Experiment in all cases: DAPPL (digital affinity profiling via proximity ligation, sequencing); 10 mM Tris-HCl pH 7.5, 50 mM NaCl, 1 mM DTT, 4% glycerol, room temperature, 30 min; GST-TFs on glutathione beads, 16-mer random dsDNA library, 0.1% formaldehyde crosslink after washing; high values mean tight binding
One assay addresses T1, FLI1 (Homo sapiens, UniProt Q01543 1-452).
T1 sequence: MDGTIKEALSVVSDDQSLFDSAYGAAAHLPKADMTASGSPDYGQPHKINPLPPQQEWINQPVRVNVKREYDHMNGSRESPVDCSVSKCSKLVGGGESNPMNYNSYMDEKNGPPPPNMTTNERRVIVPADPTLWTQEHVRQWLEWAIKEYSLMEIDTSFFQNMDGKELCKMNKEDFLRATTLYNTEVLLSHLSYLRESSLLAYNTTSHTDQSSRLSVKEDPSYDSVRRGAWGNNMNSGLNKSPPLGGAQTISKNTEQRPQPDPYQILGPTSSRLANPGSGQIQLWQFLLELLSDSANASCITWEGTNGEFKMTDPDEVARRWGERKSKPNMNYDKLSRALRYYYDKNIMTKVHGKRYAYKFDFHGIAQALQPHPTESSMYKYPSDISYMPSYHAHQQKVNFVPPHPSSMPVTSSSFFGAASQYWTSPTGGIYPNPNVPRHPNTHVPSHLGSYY
The conditions noted are these: protein: recombinant; tags: N-terminal GST; dsDNA, one strand shown. An outline of the steps:
(§1)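 The binding signal reported is, for every hexamer, its read frequency for a factor over its read frequency for the tag-only sample. Reads came from pools of yeast-expressed, GST-fused human transcription factors on glutathione beads, barcoded with DNA and mixed with that sample, which were incubated with 200 nmole of a random double-stranded 16-mer DNA library in Tris/NaCl/DTT/glycerol buffer at room temperature for 30 min. After washing, the pools were crosslinked with 0.1% formaldehyde, proximity-ligated with BsaI/T4 ligase for 1 h at 37 °C, PCR-amplified and sequenced on an Illumina NextSeq500.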

Another assay addresses T2, ELK1 (Homo sapiens, UniProt P19419 1-428).
T2 sequence: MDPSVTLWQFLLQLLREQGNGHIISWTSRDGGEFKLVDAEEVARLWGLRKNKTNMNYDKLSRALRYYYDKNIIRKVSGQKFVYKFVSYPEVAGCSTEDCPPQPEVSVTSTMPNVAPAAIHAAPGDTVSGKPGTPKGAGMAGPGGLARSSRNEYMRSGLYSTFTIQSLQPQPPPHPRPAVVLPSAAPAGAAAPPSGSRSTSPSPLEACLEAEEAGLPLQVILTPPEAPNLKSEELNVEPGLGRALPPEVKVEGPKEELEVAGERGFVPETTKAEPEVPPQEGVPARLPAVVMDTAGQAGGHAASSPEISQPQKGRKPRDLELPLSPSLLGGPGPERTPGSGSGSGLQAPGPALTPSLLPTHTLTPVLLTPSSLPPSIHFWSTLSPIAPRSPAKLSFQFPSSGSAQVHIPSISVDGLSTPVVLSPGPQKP
The conditions noted are these: protein: recombinant; tags: N-terminal GST; dsDNA, one strand shown. The gist of the method: as §1

In another assay the target is T3, GABPA (Homo sapiens, UniProt Q06546 1-454).
T3 sequence: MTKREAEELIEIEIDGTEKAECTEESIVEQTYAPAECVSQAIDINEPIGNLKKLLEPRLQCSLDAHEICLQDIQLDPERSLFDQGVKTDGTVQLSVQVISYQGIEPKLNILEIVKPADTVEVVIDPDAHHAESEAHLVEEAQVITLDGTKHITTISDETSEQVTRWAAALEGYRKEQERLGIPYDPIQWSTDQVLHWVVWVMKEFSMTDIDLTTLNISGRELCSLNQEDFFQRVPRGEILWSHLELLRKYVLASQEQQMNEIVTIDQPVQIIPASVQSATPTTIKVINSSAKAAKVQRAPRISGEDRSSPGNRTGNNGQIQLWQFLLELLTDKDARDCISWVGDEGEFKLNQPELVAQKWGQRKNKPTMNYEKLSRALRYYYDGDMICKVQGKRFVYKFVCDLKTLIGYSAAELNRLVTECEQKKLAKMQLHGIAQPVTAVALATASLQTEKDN
The conditions noted are these: protein: recombinant; tags: N-terminal GST; dsDNA, one strand shown. The gist of the method:
as §1

The target of the next assay is T4, ERG (Homo sapiens, UniProt P11308 1-479).
T4 sequence: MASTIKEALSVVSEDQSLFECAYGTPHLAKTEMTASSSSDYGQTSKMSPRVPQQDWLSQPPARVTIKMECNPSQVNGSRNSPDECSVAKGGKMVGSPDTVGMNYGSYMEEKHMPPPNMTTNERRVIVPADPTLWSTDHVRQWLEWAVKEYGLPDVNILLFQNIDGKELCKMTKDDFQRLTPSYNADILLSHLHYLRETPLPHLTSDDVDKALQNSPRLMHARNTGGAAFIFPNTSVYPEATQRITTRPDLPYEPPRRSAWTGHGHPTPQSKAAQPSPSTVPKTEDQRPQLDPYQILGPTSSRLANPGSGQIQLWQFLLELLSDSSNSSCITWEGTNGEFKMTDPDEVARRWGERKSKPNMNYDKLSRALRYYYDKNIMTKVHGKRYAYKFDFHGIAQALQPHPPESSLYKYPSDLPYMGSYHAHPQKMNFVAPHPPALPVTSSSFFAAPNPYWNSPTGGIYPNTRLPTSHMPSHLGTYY
The conditions noted are these: protein: recombinant; tags: N-terminal GST; dsDNA, one strand shown. An outline of the steps: as §1

A further assay addresses ELF1 (Homo sapiens, UniProt P32519 1-619). The conditions noted are these: protein: recombinant; tags: N-terminal GST; dsDNA, one strand shown. An outline of the steps: as §1
A further assay addresses T5, EHF (Homo sapiens, UniProt Q9NZC4 1-300).
T5 sequence: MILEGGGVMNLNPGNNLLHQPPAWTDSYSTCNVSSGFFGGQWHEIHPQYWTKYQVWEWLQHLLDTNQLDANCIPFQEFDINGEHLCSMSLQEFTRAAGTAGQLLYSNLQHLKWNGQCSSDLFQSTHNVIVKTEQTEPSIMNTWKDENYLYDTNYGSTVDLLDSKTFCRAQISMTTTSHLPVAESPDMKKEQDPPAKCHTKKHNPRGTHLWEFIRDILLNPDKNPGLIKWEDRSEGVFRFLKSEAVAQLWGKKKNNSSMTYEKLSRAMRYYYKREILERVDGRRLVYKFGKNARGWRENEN
The conditions noted are these: protein: recombinant; tags: N-terminal GST; dsDNA, one strand shown. An outline of the steps:
as §1

Another assay concerns the target SPI1 (Homo sapiens, UniProt P17947 1-270). The conditions noted are these: protein: recombinant; tags: N-terminal GST; dsDNA, one strand shown. An outline of the steps:
as §1

The next assay concerns the target SPIB (Homo sapiens, UniProt Q01892 1-262). The conditions noted are these: protein: recombinant; tags: N-terminal GST; dsDNA, one strand shown. The gist of the method: as §1
A further assay has as its target T6, ELK3 (Homo sapiens, UniProt P41970 1-407).
T6 sequence: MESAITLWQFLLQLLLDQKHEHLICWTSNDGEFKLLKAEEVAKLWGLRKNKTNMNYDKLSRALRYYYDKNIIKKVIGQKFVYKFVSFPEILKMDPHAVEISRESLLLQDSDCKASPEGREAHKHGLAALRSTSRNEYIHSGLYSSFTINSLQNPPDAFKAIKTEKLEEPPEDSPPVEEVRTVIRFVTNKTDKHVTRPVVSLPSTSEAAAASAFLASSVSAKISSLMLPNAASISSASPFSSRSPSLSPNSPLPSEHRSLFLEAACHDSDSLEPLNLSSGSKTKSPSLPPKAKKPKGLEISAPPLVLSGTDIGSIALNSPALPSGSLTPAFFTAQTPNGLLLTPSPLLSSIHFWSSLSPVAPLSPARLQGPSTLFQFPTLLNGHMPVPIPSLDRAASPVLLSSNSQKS
The conditions noted are these: protein: recombinant; tags: N-terminal GST; dsDNA, one strand shown. An outline of the steps:
as §1

The target of the next assay is T7, FEV (Homo sapiens, UniProt Q99581 1-238).
T7 sequence: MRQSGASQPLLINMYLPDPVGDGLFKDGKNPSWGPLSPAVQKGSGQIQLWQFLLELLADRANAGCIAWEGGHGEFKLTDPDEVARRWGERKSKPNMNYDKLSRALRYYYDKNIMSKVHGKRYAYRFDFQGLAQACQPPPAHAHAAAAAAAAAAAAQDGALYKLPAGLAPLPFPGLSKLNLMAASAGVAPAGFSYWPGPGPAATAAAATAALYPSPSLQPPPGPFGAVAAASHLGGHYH
The conditions noted are these: protein: recombinant; tags: N-terminal GST; dsDNA, one strand shown. An outline of the steps:
as §1

A further assay concerns the target ETV5 (Homo sapiens, UniProt P41161 1-510). The conditions noted are these: protein: recombinant; tags: N-terminal GST; dsDNA, one strand shown. The gist of the method:
as §1

A further assay addresses HSF1 (Homo sapiens, UniProt Q00613 1-529). The conditions noted are these: protein: recombinant; tags: N-terminal GST; chain copies: 3; dsDNA, one strand shown. The gist of the method: as §1
The target in a further assay is T8, SPIC (Homo sapiens, UniProt Q8N5J4 1-248).
T8 sequence: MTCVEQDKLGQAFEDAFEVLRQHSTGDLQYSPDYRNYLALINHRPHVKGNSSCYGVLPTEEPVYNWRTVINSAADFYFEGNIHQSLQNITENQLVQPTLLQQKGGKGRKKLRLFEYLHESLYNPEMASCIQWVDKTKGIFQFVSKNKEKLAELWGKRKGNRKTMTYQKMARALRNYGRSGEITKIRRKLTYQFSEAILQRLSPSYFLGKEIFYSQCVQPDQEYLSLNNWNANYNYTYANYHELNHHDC
The conditions noted are these: protein: recombinant; tags: N-terminal GST; dsDNA, one strand shown. The gist of the method:
as §1

The next assay deals with ELF4 (Homo sapiens, UniProt Q99607 1-663). The conditions noted are these: protein: recombinant; tags: N-terminal GST; dsDNA, one strand shown. An outline of the steps: as §1
The target of the next assay is T9, ELK4 (Homo sapiens, UniProt P28324-2 1-405).
T9 sequence: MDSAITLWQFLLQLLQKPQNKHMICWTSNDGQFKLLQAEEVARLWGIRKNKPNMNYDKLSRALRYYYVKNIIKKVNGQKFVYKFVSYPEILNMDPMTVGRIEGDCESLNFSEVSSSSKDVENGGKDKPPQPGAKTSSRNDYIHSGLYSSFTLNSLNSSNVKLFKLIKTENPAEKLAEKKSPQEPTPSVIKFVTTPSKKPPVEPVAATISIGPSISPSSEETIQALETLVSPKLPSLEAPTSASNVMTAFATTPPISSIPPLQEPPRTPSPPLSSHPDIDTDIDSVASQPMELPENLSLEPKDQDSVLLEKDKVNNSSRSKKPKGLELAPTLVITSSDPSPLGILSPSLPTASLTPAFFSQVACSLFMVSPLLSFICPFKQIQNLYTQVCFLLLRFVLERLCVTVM
The conditions noted are these: protein: recombinant; tags: N-terminal GST; dsDNA, one strand shown. The gist of the method:
as §1

The target of a further assay is T10, ETV2 (Homo sapiens, UniProt O00321 1-342).
T10 sequence: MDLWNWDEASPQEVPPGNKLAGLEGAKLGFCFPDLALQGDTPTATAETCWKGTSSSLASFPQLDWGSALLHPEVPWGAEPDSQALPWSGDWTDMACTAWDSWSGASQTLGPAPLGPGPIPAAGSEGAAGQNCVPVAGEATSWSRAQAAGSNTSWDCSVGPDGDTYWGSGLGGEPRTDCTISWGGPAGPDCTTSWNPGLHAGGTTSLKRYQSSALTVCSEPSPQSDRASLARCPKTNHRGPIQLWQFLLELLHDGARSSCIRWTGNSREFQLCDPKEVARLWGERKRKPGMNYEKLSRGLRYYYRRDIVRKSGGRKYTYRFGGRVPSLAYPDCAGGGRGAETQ
The conditions noted are these: protein: recombinant; tags: N-terminal GST; dsDNA, one strand shown. The gist of the method: as §1

The next assay has as its target T11, ELF3 (Homo sapiens, UniProt P78545 1-371).
T11 sequence: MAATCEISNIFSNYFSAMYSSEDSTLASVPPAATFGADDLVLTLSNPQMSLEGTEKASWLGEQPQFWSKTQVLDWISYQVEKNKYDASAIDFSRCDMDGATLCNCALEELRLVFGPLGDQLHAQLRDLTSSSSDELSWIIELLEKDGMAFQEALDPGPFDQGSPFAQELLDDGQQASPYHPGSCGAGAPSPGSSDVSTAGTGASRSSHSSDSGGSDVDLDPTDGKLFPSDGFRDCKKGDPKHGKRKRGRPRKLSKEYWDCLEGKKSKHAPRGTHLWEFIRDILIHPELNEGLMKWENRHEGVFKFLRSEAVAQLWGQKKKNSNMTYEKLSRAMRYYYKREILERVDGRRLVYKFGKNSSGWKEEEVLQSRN
The conditions noted are these: protein: recombinant; tags: N-terminal GST; dsDNA, one strand shown. An outline of the steps:
as §1

In another assay the target is CRX (Homo sapiens, UniProt O43186 1-299). The conditions noted are these: protein: recombinant; tags: N-terminal GST; dsDNA, one strand shown. An outline of the steps: as §1
In the next assay the target is ETV1 (Homo sapiens, UniProt P50549 1-477). The conditions noted are these: protein: recombinant; tags: N-terminal GST; dsDNA, one strand shown. An outline of the steps: as §1
Chain of ETV1 (P50549 whole entry): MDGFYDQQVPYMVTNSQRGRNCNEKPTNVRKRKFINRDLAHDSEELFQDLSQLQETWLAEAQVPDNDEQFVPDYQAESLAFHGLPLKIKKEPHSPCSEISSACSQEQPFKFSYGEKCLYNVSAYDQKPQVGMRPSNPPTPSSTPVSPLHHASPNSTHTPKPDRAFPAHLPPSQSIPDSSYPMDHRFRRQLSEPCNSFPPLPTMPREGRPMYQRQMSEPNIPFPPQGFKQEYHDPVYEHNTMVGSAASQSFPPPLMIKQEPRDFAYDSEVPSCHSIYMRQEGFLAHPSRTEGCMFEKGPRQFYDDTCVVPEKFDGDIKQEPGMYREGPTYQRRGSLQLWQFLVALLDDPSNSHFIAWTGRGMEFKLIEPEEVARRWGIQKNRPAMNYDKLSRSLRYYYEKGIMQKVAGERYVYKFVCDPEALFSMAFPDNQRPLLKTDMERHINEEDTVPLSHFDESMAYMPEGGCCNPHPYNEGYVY

Chain of ELF4 (Q99607 whole entry): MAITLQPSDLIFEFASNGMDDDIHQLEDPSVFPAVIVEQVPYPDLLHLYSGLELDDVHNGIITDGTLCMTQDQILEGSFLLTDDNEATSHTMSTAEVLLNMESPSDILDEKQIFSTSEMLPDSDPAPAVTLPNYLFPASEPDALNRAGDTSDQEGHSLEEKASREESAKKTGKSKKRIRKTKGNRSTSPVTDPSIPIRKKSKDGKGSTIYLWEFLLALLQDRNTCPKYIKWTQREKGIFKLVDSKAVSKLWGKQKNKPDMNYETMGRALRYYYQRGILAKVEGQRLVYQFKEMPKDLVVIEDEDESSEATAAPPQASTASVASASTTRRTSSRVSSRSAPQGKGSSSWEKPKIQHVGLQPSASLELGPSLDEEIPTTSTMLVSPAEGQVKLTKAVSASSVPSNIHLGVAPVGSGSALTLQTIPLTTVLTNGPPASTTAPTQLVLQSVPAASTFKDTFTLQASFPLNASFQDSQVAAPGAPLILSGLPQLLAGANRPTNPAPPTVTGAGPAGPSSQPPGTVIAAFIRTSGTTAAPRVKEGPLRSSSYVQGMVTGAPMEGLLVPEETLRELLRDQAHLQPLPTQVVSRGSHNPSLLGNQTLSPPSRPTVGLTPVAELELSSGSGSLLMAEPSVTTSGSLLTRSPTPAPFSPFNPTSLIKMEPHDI
Chain of HSF1 (Q00613 whole entry): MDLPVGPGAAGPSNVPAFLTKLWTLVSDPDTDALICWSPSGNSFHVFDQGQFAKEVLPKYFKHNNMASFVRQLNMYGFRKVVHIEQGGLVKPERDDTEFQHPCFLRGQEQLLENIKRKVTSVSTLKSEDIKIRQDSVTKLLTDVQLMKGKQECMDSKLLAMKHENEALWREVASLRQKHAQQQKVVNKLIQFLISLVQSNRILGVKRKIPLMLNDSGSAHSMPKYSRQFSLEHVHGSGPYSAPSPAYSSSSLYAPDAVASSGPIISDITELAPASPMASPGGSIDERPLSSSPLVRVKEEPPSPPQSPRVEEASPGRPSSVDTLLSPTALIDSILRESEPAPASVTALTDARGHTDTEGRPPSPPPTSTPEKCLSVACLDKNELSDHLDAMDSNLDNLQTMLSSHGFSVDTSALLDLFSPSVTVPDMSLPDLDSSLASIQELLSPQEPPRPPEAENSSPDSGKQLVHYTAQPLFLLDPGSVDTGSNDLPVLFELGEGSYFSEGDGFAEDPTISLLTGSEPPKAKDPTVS
Chain of ELF1 (P32519 whole entry): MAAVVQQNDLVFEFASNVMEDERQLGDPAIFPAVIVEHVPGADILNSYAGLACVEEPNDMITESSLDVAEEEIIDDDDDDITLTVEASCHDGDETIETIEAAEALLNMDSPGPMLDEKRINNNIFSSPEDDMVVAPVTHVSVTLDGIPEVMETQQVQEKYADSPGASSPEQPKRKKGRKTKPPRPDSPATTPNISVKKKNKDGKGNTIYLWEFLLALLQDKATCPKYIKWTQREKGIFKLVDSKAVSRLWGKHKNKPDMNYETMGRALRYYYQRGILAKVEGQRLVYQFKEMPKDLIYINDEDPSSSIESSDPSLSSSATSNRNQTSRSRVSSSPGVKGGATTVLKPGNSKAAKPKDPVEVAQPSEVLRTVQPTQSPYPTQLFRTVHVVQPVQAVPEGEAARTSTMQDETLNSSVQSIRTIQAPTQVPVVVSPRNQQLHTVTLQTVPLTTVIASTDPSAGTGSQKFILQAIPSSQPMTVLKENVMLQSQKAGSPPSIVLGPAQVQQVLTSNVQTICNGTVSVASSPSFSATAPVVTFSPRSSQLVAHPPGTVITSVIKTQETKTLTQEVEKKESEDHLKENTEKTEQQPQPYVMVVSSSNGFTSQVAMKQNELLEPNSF
Chain of ETV5 (P41161 whole entry): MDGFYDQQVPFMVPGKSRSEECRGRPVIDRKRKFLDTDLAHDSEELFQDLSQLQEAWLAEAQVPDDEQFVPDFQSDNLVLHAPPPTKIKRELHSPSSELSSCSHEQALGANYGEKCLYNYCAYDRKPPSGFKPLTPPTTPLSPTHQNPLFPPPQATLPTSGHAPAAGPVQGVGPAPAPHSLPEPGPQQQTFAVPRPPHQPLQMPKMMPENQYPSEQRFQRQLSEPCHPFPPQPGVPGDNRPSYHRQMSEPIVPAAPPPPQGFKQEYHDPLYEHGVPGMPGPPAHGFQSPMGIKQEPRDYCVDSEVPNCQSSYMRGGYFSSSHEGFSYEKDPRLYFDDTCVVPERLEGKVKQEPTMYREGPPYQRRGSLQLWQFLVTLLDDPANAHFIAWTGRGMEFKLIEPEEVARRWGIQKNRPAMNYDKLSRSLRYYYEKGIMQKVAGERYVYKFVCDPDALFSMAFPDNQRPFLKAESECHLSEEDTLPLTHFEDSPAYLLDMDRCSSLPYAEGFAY
Chain of SPIB (Q01892 whole entry): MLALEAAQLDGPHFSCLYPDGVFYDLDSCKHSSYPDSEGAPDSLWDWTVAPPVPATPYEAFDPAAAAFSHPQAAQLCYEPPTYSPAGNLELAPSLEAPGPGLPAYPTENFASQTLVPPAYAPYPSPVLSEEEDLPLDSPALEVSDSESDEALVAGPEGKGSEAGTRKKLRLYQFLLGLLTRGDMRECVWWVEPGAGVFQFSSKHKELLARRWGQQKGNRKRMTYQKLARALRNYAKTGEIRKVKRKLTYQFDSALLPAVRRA
Chain of CRX (O43186 whole entry): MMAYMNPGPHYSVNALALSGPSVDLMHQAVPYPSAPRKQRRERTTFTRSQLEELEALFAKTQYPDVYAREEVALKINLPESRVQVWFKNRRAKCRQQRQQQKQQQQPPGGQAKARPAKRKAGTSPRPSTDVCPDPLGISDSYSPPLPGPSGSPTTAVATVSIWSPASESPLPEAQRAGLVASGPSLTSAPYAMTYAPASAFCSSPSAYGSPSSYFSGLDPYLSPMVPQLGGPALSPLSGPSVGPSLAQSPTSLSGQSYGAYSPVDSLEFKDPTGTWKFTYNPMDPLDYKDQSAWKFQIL

As for TCTCGC, the binding signal in the assay with FLI1 was 1.82 fold enrichment (6-mer frequency, TF over GST control); in the assay with ELK1, 1.75 fold enrichment (6-mer frequency, TF over GST control); in the assay with GABPA, 1.88 fold enrichment (6-mer frequency, TF over GST control); with ERG, 1.72 fold enrichment (6-mer frequency, TF over GST control); in the assay with ELF1 it was 1.77 fold enrichment (6-mer frequency, TF over GST control); in the assay with EHF, 1.65 fold enrichment (6-mer frequency, TF over GST control). Besides, the binding signal was 1.69 fold enrichment (6-mer frequency, TF over GST control) with SPI1; 1.64 fold enrichment (6-mer frequency, TF over GST control) in the assay with SPIB; 1.72 fold enrichment (6-mer frequency, TF over GST control) with ELK3; 1.64 fold enrichment (6-mer frequency, TF over GST control) with FEV; 1.6 fold enrichment (6-mer frequency, TF over GST control) in the assay with ETV5; 2.5 fold enrichment (6-mer frequency, TF over GST control) in the assay with HSF1. Besides, the binding signal with SPIC was 1.4 fold enrichment (6-mer frequency, TF over GST control); with ELF4 it was 1.75 fold enrichment (6-mer frequency, TF over GST control); in the assay with ELK4, 1.76 fold enrichment (6-mer frequency, TF over GST control); with ETV2, 1.96 fold enrichment (6-mer frequency, TF over GST control); in the assay with ELF3 it was 1.88 fold enrichment (6-mer frequency, TF over GST control); with CRX, 1.84 fold enrichment (6-mer frequency, TF over GST control). Further, the binding signal in the assay with ETV1 is 1.75 fold enrichment (6-mer frequency, TF over GST control).
